An excerpt weighted towards active compounds, which were near 3.5% of everything screened.
Mtb hypoxia inh: PubChem AID 1159583 | M. tuberculosis hypoxia-regulated fluorescent reporter, fluorescence | fluorescence inhibition, % (no concentration beside the values) | 300,000 compounds, 0.1% hits; in the data active = fluorescence inhibition mostly above about 23%, no sharp cut-off; inactive = mostly below about 17%
FadD28 FP inh: inhibitors of FadD28 bisubstrate probe binding, primary screen, biochemical, fluorescence polarization, single point; Mycobacterium tuberculosis FadD28 fatty-acid-AMP ligase; inhibition, % at 12.5 µM; 360,000 compounds, 0.22% hits; AID 588549, 2011; in the data active = inhibition above about 8.5%, passing the limit was not always enough
GDH-TPI counter: GDH-TPI coupling enzyme inhibitors, primary screen, artefact control for M. tuberculosis FBA inhibitor project, biochemical, absorbance, full deck. GDH-TPI coupled enzyme counterscreen, NADH absorbance. inhibition, % at 4.8 µM. 360,000 compounds, 1.2% hits. AID 588335, 2011; in the data active = inhibition above about 30%;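 also: 0% = DMSO wells and 100% = wells lacking the enzyme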
Mtb UGM inh: M. tuberculosis UGM enzyme inhibitors, primary screen, biochemical, fluorescence polarization, single point. purified UGM, fluorescence polarization probe displacement. inhibition, % at 10 µM. 320,000 compounds, 0.06% hits. AID 504406, 2011; in the data active = inhibition above about 10%, passing the limit was not always enough
Target sequence (P9WIQ1 whole entry, looked up): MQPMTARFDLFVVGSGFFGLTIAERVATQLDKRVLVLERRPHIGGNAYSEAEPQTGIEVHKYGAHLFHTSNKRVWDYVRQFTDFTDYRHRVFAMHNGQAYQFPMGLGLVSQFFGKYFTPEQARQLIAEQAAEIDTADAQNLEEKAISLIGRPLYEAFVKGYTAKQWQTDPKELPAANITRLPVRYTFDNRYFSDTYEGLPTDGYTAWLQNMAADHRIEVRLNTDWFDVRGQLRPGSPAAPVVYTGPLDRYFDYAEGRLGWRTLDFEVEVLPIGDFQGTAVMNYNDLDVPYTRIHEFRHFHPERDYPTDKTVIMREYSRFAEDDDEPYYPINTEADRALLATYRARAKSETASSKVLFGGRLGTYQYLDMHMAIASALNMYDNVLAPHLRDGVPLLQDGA
Rv3671c inh: Rv3671c serine protease inhibitors, primary screen, biochemical, fluorescence polarization, M. tuberculosis H37Rv | P9WHR9 | inhibition, % at 5.96 µM | 320,000 compounds, 0.048% hits | AID 2606, 2010; in the data active = inhibition above about 38%;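 also: extracellular domain of Rv3671c used as enzyme; 0% = enzyme with DMSO and 100% = no enzyme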
FBA Mtb inh: Mtb FBA enzyme inhibitors, primary screen, biochemical, fluorescence, strain H37Rv; 360,000 compounds, 2.3% hits; purified M. tuberculosis FBA, fluorescence read-out; inhibition, % at 1 µM; AID 588726, 2011; in the data active = inhibition above about 27%;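 also: 0% = vehicle and 100% = reference inhibitor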
* = called active by the depositor; . = no result shown; + = active, no number.

SMILES | Mtb hypoxia inh | FadD28 FP inh | GDH-TPI counter | Mtb UGM inh | Rv3671c inh | FBA Mtb inh
COc1ccc(-c2cccc(C3C4C=CCC[C@@]4(C)C(=O)N3Cc3ccccc3)c2)cc1 (some centres not stated) | 9.0 | . | . | . | . | .
O=c1c(C=NN2CCOCC2)c(C(F)(F)F)[nH]n1-c1ccccc1 | 8.8 | . | . | . | . | .
COCCN1C(=O)NC(c2ccco2)C(C(C)=O)=C1C (configuration not stated) | 0.0 | . | . | . | . | .
COC(=O)c1cc(Cl)ccc1NCC(N)c1ccccc1 (configuration not stated) | . | -2.3 | . | . | . | 114.7*
O=[N+]([O-])c1ccc(NN=Cc2cccnc2)nc1 | 8.0 | . | . | . | . | .
Cc1cc(OCc2nn[nH]n2)c2c3c(c(=O)oc2c1)CCC3 | 4.0 | -4.9 | -3.2 | 1.7 | 4.0 | +
COc1cc(/C=N/NC(=O)c2cc(-c3ccccc3OC(C)C)nc3ccccc23)ccc1O | . | -6.0 | 39.8* | 0.9 | 4.7 | -2.8
CCCCn1nc2cc(C(=O)NCc3ccccc3)ccc2c1OCC | 15.5 | 1.3 | 1.2 | -1.5 | 7.6 | 67.9*
COc1ccc(-c2cc(=NC(CC(C)C)C(=O)O)c3cc(C)ccc3o2)cc1 (configuration not stated) | 0.7 | -1.4 | 22.9 | . | 0.1 | +
CCCN1CCN(C(=O)c2cc3c(s2)-c2ccccc2OC3)CC1 | . | -0.6 | 32.7* | 1.1 | -6.0 | 186.4*
CN(C)c1ccc(-c2nnc(-c3ccccc3F)o2)cc1 | 1.0 | -1.9 | 33.3* | 3.3 | 4.4 | 22.5
O=c1[nH]c(=S)n(-c2cccc(Cl)c2)c(O)c1/C=N/N1CCOCC1 | 6.1 | 0.2 | 34.7* | -2.5 | -1.2 | -4.0
COCCCNC(=O)/C(C#N)=C/c1c(N2CCN(c3ccc(OC)cc3)CC2)nc2c(C)cccn2c1=O | 1.5 | -1.7 | 9.2 | -0.2 | -6.6 | 8.9
O=C(O)c1ccccc1C=NNc1ccc(S(=O)(=O)N2CCCC2)cc1[N+](=O)[O-] | 18.0 | . | . | . | . | .
CCC(C)C1CN=C(N)N1CCCc1cc(OC)c(OC)c(OC)c1 (configuration not stated) | -2.2 | . | . | . | . | .
COC(=O)C1=C(C(=O)OC)C2c3ccccc3C1c1ccccc12 | 3.6 | -0.1 | 6.5 | . | . | 1.2
COCCn1c(-c2ccc(SC)cc2)nc2c1c(=O)[nH]c(=O)n2CC(C)C | 5.7 | -1.1 | 21.4 | 1.4 | -7.5 | +
Cc1cc2nc(-c3ccc[nH]c3=O)n(Cc3ccc(F)cc3)c2cc1C | 3.0 | . | 13.6 | -0.7 | 3.2 | 198.4*
CCOC(=O)c1cc2c(=O)n3ccccc3nc2n(Cc2ccc(Cl)cc2)c1=N | 6.4 | -1.4 | 5.1 | . | . | 19.8
COc1cccc2sc(N(CCN(C)C)C(=O)/C=C/c3cccs3)nc12 | 16.4 | -3.2 | 32.3* | 0.3 | 5.2 | 1.4
CC1(C)Cc2ccccc2-c2nc3n(c(=O)c21)CCS3 | 7.0 | -2.8 | 10.8 | 1.3 | -0.8 | 2.4
CCn1c2ccccc2c2cc(C=NNC(=O)c3ccccc3)ccc21 | 2.8 | . | . | . | . | .
Cc1ccc(NC(=O)CNc2ccccc2N2CCCC2=O)cc1S(=O)(=O)N1CCOCC1 | 5.8 | 21.3* | 1.7 | . | . | 1.1
COc1ccccc1-c1cc(C(=O)N/N=C/C=C/c2ccccc2[N+](=O)[O-])c2ccccc2n1 | . | -1.5 | 31.3* | 0.9 | -3.7 | 0.5
CCOC(=O)c1nn(-c2ccc(C)c(C)c2)cc1O | -2.6 | -0.7 | 15.7 | 0.4 | -0.2 | 2.5
SMILES | Mtb hypoxia inh | FadD28 FP inh | GDH-TPI counter | Mtb UGM inh | Rv3671c inh | FBA Mtb inh
Nc1c(S(=O)(=O)c2cccs2)c2nc3ccccc3nc2n1Cc1cccs1 | -1.0 | -9.4 | 13.3 | -1.3 | -32.5 | 119.1*
CCOc1cccc(-c2c(C(=O)NN=Cc3sccc3C)nnn2-c2nonc2N)c1 | 5.5 | . | . | . | . | .
CC(NS(=O)(=O)C=Cc1ccccc1)c1ccccc1 (configuration not stated) | 11.9 | . | . | . | . | .
CC=C(C)C(=O)Nc1cccc(C2=NOC3(C2)CC(C(N)=O)N(C(=O)CC#N)C3)c1 (configuration not stated) | 19.7 | . | . | . | . | .
CCOC(=O)NN=C1CCc2ccccc21 | 13.0 | . | . | . | . | .
COc1ccc(OC)c(NC(=O)CSc2ncnc3sc(C)cc23)c1 | . | 13.7* | 9.1 | . | . | -0.1
CCCc1c(O)c2ccccc2n(-c2ccccc2)c1=O | . | -0.2 | 13.8 | -2.1 | -3.8 | 44.7*
Nc1ccc(-c2ncc(-c3ccccc3)o2)cc1 | 13.4 | 4.2 | 26.8 | -0.9 | -4.5 | +
CC(C)CCOC(=O)c1c(N)n(CC2CCCO2)c2nc3ccccc3nc12 (configuration not stated) | . | -2.2 | 20.9 | -1.1 | -34.4 | 149.2*
CN(C)c1ccc(NC(=O)C(=O)C2C(=O)Nc3ccccc32)cc1 (configuration not stated) | 7.3 | 1.0 | 14.3 | 2.2 | -3.7 | 0.1
COc1ccc(/C=C2\C(=NO)C3CCN2CC3)cc1 | 3.2 | . | . | . | . | .
O=C(Nc1nc2ccccc2[nH]1)c1ccc(S(=O)(=O)N2CCOCC2)cc1 | -0.7 | -1.4 | 39.0* | -0.8 | -4.5 | 3.6
CC(=O)Oc1ccc(C2=NN(c3ccccc3)C(c3ccccc3)C2)cc1 (configuration not stated) | 17.4 | -2.5 | -3.2 | -2.3 | -0.2 | 128.9*
CC1(C)C=C(c2ccc(C=O)s2)CC(C)(C)N1C=O | 5.7 | -1.7 | 31.8* | -0.6 | -5.9 | 7.3
N#C/C(N=Nc1ccccc1O)=N\Nc1ccccc1O | . | 9.4* | 12.7 | 1.7 | -154.8 | -1.3
Cn1ccc2c(-c3ccc(CO)cc3)cc3c(c21)C1CCC3O1 (configuration not stated) | . | 1.8 | . | . | . | +
CCOC(=O)c1sc2nc(C)nc(NCc3ccc(Cl)cc3)c2c1C | 10.7 | 0.2 | 7.3 | 0.1 | -40.5 | 17.8
CCN1C(=O)/C(=c2\o/c(=C3\C=Cc4ccccc4N3CC)c(=O)n2CC)SC1=S | . | -3.6 | 16.7 | . | . | 0.7
Cn1c(=O)c2cc(NC(=O)Cc3ccccc3F)ccc2n1Cc1ccc(Cl)cc1 | . | -3.7 | 4.5 | . | . | 132.7*
CC1COC(=O)C(CC(=O)OC(C)(C)C)CC=CCC(CC(=O)NC(CO)Cc2ccccc2)C(=O)N1 (configuration not stated) | 12.2 | . | . | . | . | .
Cc1cc(N)n2ncc(-c3ccc(Cl)cc3)c2n1 | -3.8 | 1.3 | 12.7 | -0.4 | 7.1 | 3.4
CC1CC(C)CN(CCCNC(=O)c2cc3c(s2)-c2ccccc2OC3)C1 (configuration not stated) | 6.1 | -14.7 | 14.5 | 1.9 | -4.3 | +
CCOc1ccc(C=NNC(=S)Nc2c(C)cccc2C)cc1 | 0.2 | . | . | . | . | .

Screens as filed in PubChem.
